Screens (PubChem)
rTrxR1 inhibitor = inhibitors of rat thioredoxin reductase 1; recombinant rTrxR1, NADPH fluorescence consumption, selenite substrate; 390,000 tested, 1% active; AID 588453; O89049; Potency, µM (series often up to 114 µM), usual class: inhibitors; also: nearly all actives have a fitted effect of over 65% in size
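Rat TrxR1 (90 nM in the dispensed reagent) was pre-reduced with 400 uM NADPH for 5 min at room temperature, then incubated with compound for 15 min. After 400 uM selenite was added, NADPH fluorescence (Ex 340/Em 450 nm) was followed for 8 min.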
Sfp inh = inhibitors of Bacillus subtilis Sfp phosphopantetheinyl transferase; Q9F4F7; Biochemical Sfp PPTase activity, qHTS; Potency, µM, usual class: inhibitors; 310,000 tested, 3.5% active;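 also: the enzyme is Sfp with the accession as filed and its product quenches rhodamine fluorescence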
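Sfp 15 nM + cpd, 15 min RT; start w/ rhodamine-CoA 5 uM, BHQ-2-YbbR 12.5 uM (final); 50 mM Hepes pH 7.6, 10 mM MgCl2, 0.01% NP-40, 0.01% BSA; read 525/598 nm at 0 and 30 min.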
TrxR1 substrate = rat thioredoxin reductase 1 substrate activity; O89049; purified TrxR1 substrate turnover, NADPH consumption readout; Potency, µM (series often up to 114 µM); 390,000 tested, 0.01% active; AID 588456; also: nearly all actives have a fitted effect of over 50% in size
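Rat TrxR1, dispensed at 90 nM, was prereduced with 400 uM NADPH (final) for 5 min at ~22 deg C, then incubated with compound 15 min before 400 uM selenite. A first-read NADPH fluorescence drop versus no-compound background flagged substrates.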
VDR inhibitor = inhibitors of human vitamin D receptor | P11473 | VDR-SRC2-3 peptide fluorescence polarization, 2 h | Potency, µM, most hits filed as inhibitors | 400,000 tested, 0.93% active
Target sequence (P11473 whole entry, looked up): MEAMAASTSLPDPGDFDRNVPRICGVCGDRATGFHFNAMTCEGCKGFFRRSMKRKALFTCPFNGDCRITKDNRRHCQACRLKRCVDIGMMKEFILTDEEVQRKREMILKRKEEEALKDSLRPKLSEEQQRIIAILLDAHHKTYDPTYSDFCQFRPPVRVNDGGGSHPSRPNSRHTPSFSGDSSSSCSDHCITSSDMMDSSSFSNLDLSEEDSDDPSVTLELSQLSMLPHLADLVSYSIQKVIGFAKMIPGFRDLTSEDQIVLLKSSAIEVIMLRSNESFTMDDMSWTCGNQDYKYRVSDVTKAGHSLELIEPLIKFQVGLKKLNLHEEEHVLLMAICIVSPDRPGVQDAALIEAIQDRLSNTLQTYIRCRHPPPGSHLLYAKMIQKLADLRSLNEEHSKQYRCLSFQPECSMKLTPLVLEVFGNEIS
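Fluorescence polarization assay of small-molecule disruption of VDR binding to coregulator peptide SRC2-3. Compounds and controls pin-transferred, then read after 2 h incubation at ambient room temperature.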
PLK1 PBD block = PLK1 (human) polo-box domain binding inhibition; Potency, µM, most hits filed as inhibitors; Plk1 PBD binding of FITC phosphopeptide, fluorescence polarization; AID 720504; 360,000 tested, 2.8% active; P53350; also: series mostly up to about 57 µM; nearly all actives have a fitted effect of over 65% in size
IDH1 R132H inh = blocks human mutant IDH1 R132H enzyme | Potency, µM (titrated, usually from 76.6 µM), hits mostly inhibitors | 390,000 tested, 0.093% active | IDH1-R132H enzyme, NADPH consumption, diaphorase/resazurin fluorescence | AID 602179 | O75874; also: nearly all actives have a fitted effect of over 65% in size
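IDH1-R132H (0.5 ug/mL) preincubated 30 min with compound, then NADPH (0.016 mM) and alpha-KG (2 mM) added; 80 min at RT, pH 7.5. Remaining NADPH coupled via diaphorase/resazurin to fluorescence (540/590 nm); concentration-response curves normalized to no-enzyme control.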
Numbers stand for hits; . = inactive; ? = inconclusive; / = not tested or not shown; ! = not active in a repeat; [ ] = dose if it differs, or a comment. The list is not random: actives were taken first. Their share in the collection is about 5.2%. Calls follow the shape of the dose curve; as a rule, active = well fitted curve in the direction sought with a large enough effect; inconclusive = small, poorly fitted or top-dose-only effect, or another doubt; inactive = no such curve, though single readings can be large; an effect the other way counts as inactive or inconclusive.

SMILES	rTrxR1 inhibitor	Sfp inh	TrxR1 substrate	VDR inhibitor	PLK1 PBD block	IDH1 R132H inh
CSc1nc2sc3c(c2c(=S)[nH]1)CC(C)(C)OC3	?	.	.	?	?	.
Cc1c(Cl)cccc1NC(=O)CCC(=O)N/N=C/c1ccc[nH]1	.	44.7µM	.	.	.	.
CCc1ccccc1OCCOc1ccc(C)cc1OC	.	.	.	.	3µM	.
CN1CC(=O)Nc2ccc([N+](=O)[O-])cc2C1=O	.	.	.	.	.	.
COc1cc(C2NC(C(=O)O)Cc3c2[nH]c2ccccc32)cc(OC)c1OC (stereo not drawn)	.	70.8µM!	.	.	.	.
Cc1ccc(C(=O)n2ncn(C)c2=S)cc1	?	?	.	?	9.5µM	.
CC1(C)Cc2c(sc(NC(=O)Cc3ccccc3)c2C#N)C(C)(C)N1	/	/	/	/	.	.
CCC(C)Nc1nc(N)c([N+](=O)[O-])c(NCc2ccccc2)n1 (stereo not drawn)	.	.	.	.	30µM	.
CCOC(=O)c1cc(S(=O)(=O)N2CCN(c3ccc(F)cc3)CC2)[nH]n1	.	/	.	.	/	.
C=CC(=O)N1C/C(=C/c2ccc(F)cc2)C(=O)/C(=C\c2ccc(F)cc2)C1	25µM	/	.	10µM	?	.
COc1ccccc1OCCOCCOc1ccc(C)cc1Br	.	.	.	.	.	.
CC(C)C(=O)N(c1ccc2oc(=O)sc2c1)S(=O)(=O)c1cccs1	.	?	.	45µM	.	.
Cc1ccc(NC(=O)/C=C\C(=O)N(c2ccc(C(C)C)cc2)C(C(=O)NCc2ccco2)c2ccc(Cl)cc2)cc1 (stereo not drawn)	.	/	.	.	/	.
COc1ccccc1N1C(=O)CC(Nc2ccc(N3CCOCC3)cc2)C1=O (stereo not drawn)	7.9µM	79µM	.	.	.	.
COc1ccc(N2C(S)=C(C#N)C(=O)NC23CCCCC3)cc1	.	17.8µM	.	50.1µM	.	.
COCC(C)NC(=O)CCS(=O)(=O)c1nc(-c2ccc(OC)cc2)cc(C(F)(F)F)n1 (stereo not drawn)	56µM	.	.	79µM	?	.
COC(=O)N1C2=C(c3ccccc3[C@@H]1CC(=O)Nc1ccc3ccc4cccc5ccc1c3c45)[C@@H]1C(=O)N(c3ccccc3)C(=O)[C@@H]1[C@H](C)C2	/	.	/	/	/	/
CN(C)c1ccc(C(=O)OCc2ccccc2)cc1	.[11.4 µM]	.	.	.	.	.
CCOc1ccc(C(CN2CCOCC2)C(C)=O)cc1OC (stereo not drawn)	/	/	/	/	.	/
CC(C)C[C@H](NC(=O)c1[nH]cnc1C(=O)N[C@@H](Cc1ccccc1)C(=O)OC(C)(C)C)C(=O)OC(C)(C)C	.	.	.	.	.	.
O=S1(=O)NCC23CCC(CC21)O3 (stereo not drawn)	.	.	.	.	/	/
Cc1cc(NC(=O)Nc2cccc(Cl)c2)n(-c2ccccn2)n1	.	.	.	.	.	.
Cc1c(O)ccc(C(=O)CN2CCN(c3ccccc3F)CC2)c1O	.	.	.	.	.	.
Cc1ccccc1OCC(=O)NC(=S)Nc1ccccc1N1CCN(S(C)(=O)=O)CC1	.	.	.	.	.	.
CC(NC(=O)c1ccc(Cl)c(Cl)c1)c1ccc(-c2ccccc2)cc1 (stereo not drawn)	.[2.29 µM]	.	.	.	.	.
SMILES	rTrxR1 inhibitor	Sfp inh	TrxR1 substrate	VDR inhibitor	PLK1 PBD block	IDH1 R132H inh
CCOC(=O)C(C(=O)c1ccccc1)[C@H](CCc1ccccc1)NC(=O)OC (stereo partly drawn)	/	.	/	.	/	/
COc1ccc(NC(C)=O)cc1NC(=O)CSc1nc2ncccc2[nH]1	.	.	.	.	2.99µM	.
CSc1ccc(C(=S)N2CCN(C(c3ccccc3)c3ccccc3)CC2)cc1	.	35µM	.	?	13µM	.
COc1ccccc1N(Cc1cc(=O)[nH]c2ccccc12)C(=O)c1cccc([N+](=O)[O-])c1	.	.	.	?	30µM	.
O=S(=O)(Nc1cccc2cccnc12)c1cccs1	.	/	.	.	/	/
COc1ccc(S(=O)(=O)Nc2c(F)cccc2F)cc1	.	.	.	?	29.9µM	.
COc1cccc(CNC(=O)C2CCN(S(=O)(=O)c3c(C)nn(C)c3C)CC2)c1	.	.	.	.	27µM	.
COc1cc2c(NC3CCN(C)CC3)nc(N3CCCCC3)nc2cc1OCCOCCN1CCCC1	.	/	.	/	/	/
Cc1noc(/C=C/c2ccco2)c1S(=O)(=O)N1CCC(C(=O)Nc2ccc(F)c(Cl)c2)CC1	.	/	.	.	/	.
CN(/N=C/c1ccccc1O)C(=S)c1ccccc1	.	?	.	.	.	.
Cc1cccc(CNc2ncnc3ccc(-c4ccccc4C#N)cc23)c1	/	.	/	.	/	/
Cc1c(CCOC(=O)c2ccccc2)sc[n+]1Cc1ccccc1	.	.	.	.	.	.
NC(=O)CSC1=N/C(=C\c2ccco2)C(=O)N1c1ccc(OC(F)F)cc1	?	.	.	?	.	.
CCOc1ccccc1-n1nnc(-c2nsc(NC(=O)c3ccc(C)cc3)n2)c1C	.	/	.	.	/	.
COc1ccc(C(=O)N2N=C(c3cccc(OC)c3)CC2(O)C(F)(F)F)cc1 (stereo not drawn)	.	50.1µM	.	.	.	.
NN1C(=O)/C(=C\c2ccco2)SC1=S	.	3.16µM	.	.	.	.
Cc1ccc2cc(C#N)c(N3CCCN(C(=O)C4CCCO4)CC3)nc2c1C (stereo not drawn)	.	.	.	.	.	.
CCN1CCN(CC(=O)N2N=C(c3ccc(OC)cc3)CC2c2ccc(OC)cc2)C(=O)C1=O (stereo not drawn)	.	.	.	.	27µM	.
Cc1cccc(Oc2nc(-c3ccccn3)nc3ccccc23)c1	.	70.8µM	.	.	.	.
CN(C)CCC(=O)N1c2ccccc2Sc2ccc(Cl)cc21	.	.	.	.	.	.
CCCCOc1ccc(-c2csc(N)n2)cc1[N+](=O)[O-]	.[11.4 µM]	40µM	.[11.4 µM]	.	.	.
Cc1ccc(Oc2nc3ccccn3c(=O)c2/C=C(\C#N)C(=O)NC2CCS(=O)(=O)C2)cc1 (stereo not drawn)	.	.	.	79µM	.	.
